Compounds without any hit were thinned out: in the full panel of roughly 83,000, 20% have a hit.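 Interpretation: 100, growth as untreated; towards 0, rising growth inhibition; 0, no net growth; 0 to -100, cell death. Compounds scoring below 10 were considered active.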 A number with no mark means an inactive call. The source made the active and inactive calls.
System: NCI-H226 lung
Assay: NCI-60 one-dose screen, 48 h (100 = growth as untreated, 0 = no growth, -100 = all killed)
Conditions: 10 µM unless noted
Experimental: Growth inhibition of the NCI-H226 human Non-Small Cell Lung tumor cell line is measured as a screen for anti-cancer activity. Cells are grown in 96 well plates and exposed to the test compound for 48 hours. Compounds are tested at a single concentration, which is 10^-5 M for most compounds. The reported endpoint is percent growth (GI% or GIPRCNT), where numbers from 0 - 100% represent growth inhibition, and numbers from -100% - 0 represent cell death. For example, a value of 40 represents 60% growth inhibition. A value of 0 means no net growth occurred over the course of the experiment. A value of -40 indicates 40% of cells at the beginning of the experiment died by the end of the experiment. A value of -100 means all cells are dead at the end of the experiment.
NCI-60 Human Tumor Cell Lines Screen was performed using the standard one-dose NCI protocol, which is described in more detail at https://dtp.cancer.gov/discovery_development/nci-60/default.htm.
Compounds with GIPRCNT values below 10 were considered active. Activity score was based on GIPRCNT using the following formula: […]
Score is 0 for GIPRCNT values of 100 or above, 50 for GIPRCNT values of 0, and 100 for GIPRCNT values of -100.

SMILES | growth
NC(=N\N=C/Cc1ccccc1)/C(N)=N\N=C\Cc1ccccc1 | 104%
COc1ccc(-c2cc(-c3cccnc3)nc(S(=O)(=O)CC(=O)Nc3ccc(C)cc3)c2C#N)cc1OC | 94.2%
CCSc1nc(-c2ccc(F)cc2)c(C#N)c(=O)[nH]1 | 98.7%
O=c1sc2ncnc3ncn1c32 | 61.4%
CN1CCN(c2nc3scc(-c4ccccc4)c3c(=O)[nH]2)CC1 | 98.6%
Cc1cc(C)cc(S(=O)(=O)n2ccc(-c3ccc4c(c3)CCC(C)(C)O4)n2)c1 | 66.8%
CC[n+]1c(/C=C/c2ccc(N3CCCC3)cc2)cccc1/C=C/c1ccc(N2CCCC2)cc1 | -65.7% (active)
CN(C)CCCNc1nn2c(=O)c3ccccc3nc2c2ccccc12 | 53.4%
O=C(O)CNC(=O)C1(N2C(=O)c3ccccc3C2=O)CCCC1 | 96.7%
Cc1ccc(C(=O)Cc2ccccc2)c(O)c1 | 102%
c1ccc(Nc2ccc(Nc3nc(-c4ccccc4)nc4ccccc34)cc2)cc1 | 81.2%
O=C(N/N=C/c1ccc(Cl)cc1Cl)c1ccccc1Nc1cccc(C(F)(F)F)c1 | 50%
C(=C1c2ccccc2-c2ccccc21)c1ccccn1 | 99.6%
COc1cc(/C=C/C(=O)CC(=O)/C=C/c2ccc(OC(=O)CCNC34CC5CC(CC(C5)C3)C4)c(OC)c2)ccc1OC(=O)CCNC12CC3CC(CC(C3)C1)C2 | 39.8%
Nc1ccccc1-c1ccn[nH]1 | 86.8%
COc1ccc2c(c1)CC[C@@H]1[C@@H]2CC[C@]2(C)[C@@H](O)C(=O)C[C@@H]12 | 114%
Clc1ccc2[nH]cc(-c3cncn3CCc3ccccc3)c2c1 | 47.9%
CN1C(=O)C(C2=NN(C=O)C(c3ccc(F)cc3)C2)C(=O)N(C)C1=O (stereo not given) | 85.2%
NS(=O)(=O)c1ccc(-n2ncc3c(SCc4ccccc4)ncnc32)cc1 | 99.8%
C/C(=C\CCc1ccoc1)CC/C=C(\C)CCCNc1ccc(F)cc1 | 88.5%

SMILES | growth
Cc1[nH]c(=O)[nH]c(=O)c1CCSSCCc1c(C)[nH]c(=O)[nH]c1=O | 102%
O=C(CSc1ncc(-c2ccccc2)n1-c1ccccc1)Nc1ccc(-c2nc3ccccc3s2)cc1 | 103%
CCCCNCCCN(CCCC)CCCNCCCC | 97.3%
Nc1ccc2c(c1)C(=O)c1cc(Cl)c(Cl)cc1-2 | 83.1%
O=C(Nc1cccc(-n2cc(-c3ccncc3)c(-c3cc(O)cc(Cl)c3)n2)c1)Nc1ccc(Cl)c(Cl)c1 | 14.5%
CCCCc1ccc(C(N)=O)nc1 | 86.5%
C[C@]12CC[C@H](O)CC1=CC[C@@H]1[C@@H]2CC[C@]2(C)C(c3cccnc3)=CC[C@@H]12 | 58.5%
OCCCc1n(Cc2ccc3ccccc3c2)c2ccccc2[n+]1Cc1ccc2ccccc2c1 | 48.5%
COc1cccc(-c2nc3cc(NC(=O)c4ccc(Cl)c(C#N)c4)ccc3o2)c1 | 76.1%
COc1ccc(/C=C2/SC(=Nc3c(C)nn(-c4ccccc4)c3N)NC2=O)cc1 | 51.1%
Cc1ccc(/C=C(/C#N)n2nnc3ncccc32)cc1 | 32.1%
NS(=O)(=O)N(c1cc(C(F)(F)F)cc(C(F)(F)F)c1)C1CCN(Cc2ccc(C(F)(F)F)cc2)CC1 | 78.1%
O=C(N/N=C/c1cccc([N+](=O)[O-])c1)c1ccc(Br)o1 | 109%
Clc1ccc2c(c1)C(Br)c1cc(Cl)cc(Cl)c1-2 (stereo not given) | 14.4%
COc1ccc(-c2cc(-c3nnc(SCC(=O)Nc4ccc(C(C)=O)cc4)n3-c3ccccc3)c3ccccc3n2)cc1OC | 105%
CC1CN(C2CCCCC2)C(=O)NC1=O (stereo not given) | 101%
O=C1/C(=C/c2ccccc2Cl)CCc2ccccc21 | 106%
COc1cc(C(=O)c2cc3c(cc2C)OCO3)cc(OC)c1OC | 45.4%
COc1cc(/C=C/c2cc(/C=C/c3ccc(O)c(OC)c3)n(C(=O)Cc3ccccc3)n2)ccc1O | 13.7%
C[C@H]1O[C@@H](O[C@H]2[C@@H](O)C[C@H](O[C@H]3[C@@H](O)C[C@H](O[C@H]4CC[C@]5(C)C6C[C@@H](O)[C@]7(C)[C@@H](C8=CC(=O)OC8)CC[C@]7(O)C6CC[C@@H]5C4)O[C@@H]3C)O[C@@H]2C)C[C@H](O)[C@@H]1O (stereo not given in full) | -100% (active)

Source: PubChem BioAssay (NCI)
